An excerpt weighted towards active compounds, which were near 3.6% of everything screened.
TRHR agonist: agonists of human TRH receptor | P34981 | TRHR cells, calcium flux fluo-8, FDSS agonist mode | activation, % at 2 µM | 360,000 tested, 0.18% active
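Fluo-8-loaded TRHR cells; 10 s baseline, compound added, kinetic Ca2+ fluorescence read 1/s, agonist mode.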
D1 potentiator: enhances dopamine response at the human D1 receptor; 360,000 tested, 0.036% active; HEK293 TREx D1 cells, calcium flux, dopamine EC20 potentiation; potentiation, % at 10 µM; P21728; in the data active = potentiation above about 30%
Target sequence (P21728 whole entry, looked up): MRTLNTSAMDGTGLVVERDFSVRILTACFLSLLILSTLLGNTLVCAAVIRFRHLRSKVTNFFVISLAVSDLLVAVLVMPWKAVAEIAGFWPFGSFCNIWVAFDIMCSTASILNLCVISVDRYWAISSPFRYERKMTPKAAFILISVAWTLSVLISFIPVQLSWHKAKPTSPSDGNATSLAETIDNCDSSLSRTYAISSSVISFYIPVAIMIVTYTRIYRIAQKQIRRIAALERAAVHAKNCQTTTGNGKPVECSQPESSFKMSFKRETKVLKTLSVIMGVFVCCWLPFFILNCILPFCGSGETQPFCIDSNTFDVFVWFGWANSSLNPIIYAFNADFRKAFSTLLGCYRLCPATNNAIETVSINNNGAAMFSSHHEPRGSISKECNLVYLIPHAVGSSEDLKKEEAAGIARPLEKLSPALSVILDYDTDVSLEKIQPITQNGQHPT
LDHA block: inhibitors of human lactate dehydrogenase A; activity change, % (values are at about 110 or 230 µM); 480,000 tested, 0.15% active; P00338; purified LDHA, NADH/diaphorase-resazurin fluorescence; hits give low values; AID 1347041; in the data active = activity change below about -30%
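Resorufin fluorescence (ex540/em590), read at 0 and 20 min after diaphorase/resazurin addition, reports the NADH left after a 5 min room-temperature reaction of 2 nM human LDH5 with 0.06 mM NADH and 0.2 mM pyruvate.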
TRHR PAM: TRH receptor (human) allosteric enhancement; AID 493056; 360,000 tested, 0.66% active; TRHR cells, fluo-8 calcium fluorescence, EC20 TRH enhancement; enhancement, % at 2 µM; in the data active = enhancement above about 30%
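TRHR-expressing cells loaded with fluo-8 calcium dye were read kinetically (ex 480/em 530) during compound addition, then stimulated with an EC20 of TRH (10 nM final). Enhancement of the Gq-mediated intracellular calcium response was scored.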
D1 antagonist: human D1 dopamine receptor antagonism | AID 504652 | activity change, negative = inhibition, % at 10 µM | HEK293 TREx D1 cells, calcium flux, dopamine EC80; hits give low values | 360,000 tested, 3.2% active; in the data active = activity change below about -30%
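Using tetracycline-induced force-coupled D1 Hek293 cells and a calcium dye, signals were followed for 180 s after compound, then for 180 s after EC80 dopamine, to detect inhibitors.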
D1 agonist: agonists of human D1 dopamine receptor. P21728. HEK293 T-REx D1 cells, calcium flux, agonist mode. activation, % at 2 µM. 360,000 tested, 1% active. AID 504660
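Inducible HEK293 T-REx D1 cells, force-coupled to calcium signalling, were plated at 4000 cells/well with tetracycline and held overnight at 30 C. After no-wash calcium dye loading, compound-evoked calcium rise over 180 s flagged agonists.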
Hits are given with their value; – = inactive; · = no result given; ! = not confirmed by another sample. Rule as the data show it, unless noted: active = activation above about 30%; inactive = the rest.

SMILES	TRHR agonist	D1 potentiator	LDHA block	TRHR PAM	D1 antagonist	D1 agonist
CSc1ccc(S(=O)(=O)Nc2ccc3c(c2)OCCO3)cc1	–	–	–	–	-30	–
CCOC(=O)N1CCN(c2cc(C(=O)O)c3cc(NC(=O)C(C)C)ccc3n2)CC1	·	·	–	·	·	·
CCC(=O)N1CCc2cc(S(=O)(=O)NC(C(=O)NCCc3cccc(C)c3)C(C)C)ccc21 (stereo unspecified)	–	–	–	–	-62	–
O=c1c2ccccc2[nH]c(=S)n1CCN1CCCCC1	–	–	–	–	–	–
CCc1ccccc1NC(=O)CNC(=O)c1cc(=O)c2cc(C)ccc2o1	·	·	–	·	·	·
CCc1ccccc1-n1nnnc1SCC(=O)Nc1ccc(N2CCN(C)CC2)cc1	–	–	–	–	-60	–
O=C(O)c1cccc(-n2cccc2/C=C2/NC(=O)N(c3cccc(Cl)c3)C2=O)c1	–	–	-30.1!	–	–	–
Cc1ccc(S(=O)(=O)Nc2nc3ccccc3nc2Nc2ccc(C(=O)O)cc2)cc1C	·	·	–	·	·	·
Cc1cc(C)c(NC(=O)C2CCCN2C)c(C)c1 (stereo unspecified)	–	–	–	–	-35	–
N#Cc1nc(/C=C/c2ccccc2)oc1N1CCCCC1	·	·	–	·	·	·
Clc1ccc(CNc2ccc(CNc3ncn[nH]3)cc2)c(Cl)c1	–	–	–	–	-46	–
CSc1ccc(CN(C)CC(=O)NC(=O)NCc2ccco2)cc1	·	·	–	·	·	·
O=C(COc1cccc(C(F)(F)F)c1)N1CCN(c2ccccc2O)CC1	–	–	–	–	-34.5	–
Cc1cc(/C=C2\C(=N)N3N=C(c4ccco4)SC3=NC2=O)c(C)n1Cc1ccccc1	–	–	–	–	-39	38
O=C(COc1ccc2c(c1)CCC2)N1CCN(c2cccc(C(F)(F)F)c2)CC1	–	–	–	–	-44.1	–
COc1ccccc1C1CC(c2cccc(NS(C)(=O)=O)c2)=NN1S(=O)(=O)c1ccccc1 (stereo unspecified)	–	–	–	31	–	–
Cc1cc(NC(=O)CSc2nnc(-c3ccncc3)n2C2CC2)no1	·	·	–	·	·	·
C/C(Cn1cnc([N+](=O)[O-])n1)=N/NC(=O)COc1c(Cl)cc(Cl)cc1Cl	–	–	–	–	-30	–
CCn1c(SCC(=O)N(C)c2ccccc2)nc2c([nH]c3ccccc32)c1=O	–	–	–	–	-37.0	–
O=C(Nc1cccc(F)c1)Nc1cccc(Cl)c1	–	–	–	–	-53	–
CN(C)c1ccc(/C=C(\Cl)c2nc3ccccc3s2)cc1	–	–	–	–	-36	99
O=C(CCn1ccc2cc(S(=O)(=O)N3CCCC3)ccc21)NCc1cccc(F)c1	–	–	–	–	-32.6!	–
Cc1ccc(OCC(=O)NC(=S)Nc2ccccn2)c(Br)c1	–	–	–	–	–	–
CCn1c2c(c(=O)n3ncc(C(=O)Nc4ccc(F)c(Cl)c4)c13)CN(Cc1ccc(OC)cc1)CC2	–	–	–	–	–	–
C=CCNC(=O)c1onc(CSc2cccc(OC)c2)c1C(=O)NCC=C	–	–	–	–	-49	–
SMILES	TRHR agonist	D1 potentiator	LDHA block	TRHR PAM	D1 antagonist	D1 agonist
C=CCNC(=O)CN1CCN(C(=O)Cn2c(C)cc3ccccc32)CC1	·	·	–	·	·	·
O=C(Nc1cccc(-c2nnnn2C2CC2)c1)C1CC=CCC1 (stereo unspecified)	·	·	–	·	·	·
CCN(CC)C(=O)C1CCN(S(=O)(=O)c2ccc3oc4ccccc4c3c2)CC1	–	–	–	–	-35.5	–
CNCc1ccccc1Sc1ccc(OC)cc1	–	–	–	–	–	–
CCCNC(=O)c1ccc2c(=O)c(O)c(-c3ccc(C)cc3)[nH]c2c1	–	–	–	–	-93	–
CCOc1ccc(OCC)c(C(=O)Nc2cc(C)ccn2)c1	·	·	–	·	·	·
Cc1c(-c2ccccc2)c(=O)oc2cc(OCC(=O)OC(C)C)ccc12	·	·	–	·	·	·
CCc1cc(=O)oc2cc(OCC(=O)NCc3cccnc3)c(Cl)cc12	·	·	–	·	·	·
Cc1cc(C)c(C(=O)CSc2nnnn2C)c(C)c1	·	·	–	·	·	·
